Only some compounds are listed: those with a hit (about 11% of all), similar ones and a draw of the others.
L major viab = Leishmania major promastigote growth inhibition | Leishmania major promastigotes, resazurin fluorescence viability | actives 9% (n = 200,000) | inhibition, % at 10 µM; in the data active means inhibition above about 50%;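 further: promastigotes grown with compound for 44 hours at 28 °C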
Insulin prom up = MIN6 insulin promoter up-regulation; MIN6 insulin promoter-GFP reporter, high-content imaging; hits give high values; z-score at 5 µM; actives 0.3% (n = 190,000);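 active means z-score above 3 at 5 µM with at least 500 cells counted in the well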
Autophagy mod = autophagy modulation, high-content screen; calls only at 10 µM (by protocol); MEF GFP-LC3 puncta imaging; test concentration mostly 10 µM; actives 0.98% (n = 190,000);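 active means percentage of spot-positive cells more than 3 SD above its plate mean, without a fluorescence outlier flag or 80% toxicity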
WT yeast gro inh = growth inhibition of WT yeast, mitochondrial fusion screen; AID 1362; actives 2.1% (n = 190,000); mitochondrial fusion phenotypic screen, WT strain; inhibition, % at 10 µM; in the data active means inhibition above about 58%; tested in S. cerevisiae
INS promoter inh = TRM-6 insulin promoter activity inhibition; AID 1273; TRM-6 cells (human fetal islet line), insulin promoter-eGFP reporter, imaging; reporter expression induced with tamoxifen; actives 0.9% (n = 130,000); inhibition, % at 2 µM;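 active means inhibition above the mean plus 3 SD, with well images judged a real hit on visual review, cut at about 60% in these data, passing the limit was not always enough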
Of the large screens only hits and unclear results are named; the others gave an inactive call; ! = not active in a repeat.

COc1cc(/C=C/C(=O)c2ccc(Cl)s2)cc(OC)c1O	L major viab 100.1
Cc1ccc(C)c(NC(=O)/C(C#N)=C/c2ccc(Sc3nncn3C)c([N+](=O)[O-])c2)c1	none
CCCC(c1nnnn1CC1CCCO1)N1CCN(c2nc3ccccc3s2)CC1 (stereo not given)	L major viab 94 (no result: Insulin prom up)
Cc1c(/C=C/C(=O)c2ccc(Cl)s2)cnn1C	INS promoter inh 75.0 (no result: Insulin prom up)
CC(=O)c1cccc(NC(=O)COc2cc3oc(=O)c(CC(C)O)c(C)c3cc2Cl)c1 (stereo not given)	none (no result: INS promoter inh)
Cc1ccc(CN2CCN(/N=C/c3cc(Br)cc(Br)c3O)CC2)cc1	L major viab 51
O=[N+]([O-])c1cc(-c2nc3nc4ccccc4nc3n2CCc2ccccc2)cc([N+](=O)[O-])c1	L major viab 61
O=C(CCC(=O)c1cccs1)NCc1ccc(Cl)cc1	INS promoter inh 70
O=C(Nc1ccccn1)c1cc(-c2cccc(Cl)c2)nc2ccccc12	WT yeast gro inh 65 (no result: INS promoter inh)
Cc1ccc(C)c2c(N)c3c(nc12)CCCCC3 (tested in a mixture with another compound)	none
O=C(NNc1nc2cc3c(cc2s1)OCO3)c1ccccc1	none
Cc1ccccc1N(C(=O)Cn1nnc(-c2cccs2)n1)C(C(=O)NCCC(C)C)c1ccco1 (stereo not given)	none
COCC(=O)N1CCCC(C(=O)c2ccc3c4c(cccc24)CC3)C1 (stereo not given)	none (no result: INS promoter inh)
CCCc1cc(=O)[nH]c(-n2[nH]c3c(c2=O)CCCC3)n1	L major viab 94 (no result: Insulin prom up)
COc1cc(OC)c(C(=O)NNC(=S)NC2CCCCC2)cc1OC	L major viab 50.7
CS(=O)(=O)N1CCc2cc(NC(=O)c3ccc(Cl)cc3Cl)ccc21	none (no result: INS promoter inh)
CSc1cccc(NC(=O)COc2cccc3ccccc23)c1	INS promoter inh 73.0 (no result: WT yeast gro inh)
Cc1ccc(NC(=O)CN2CCCCCC2)cc1[N+](=O)[O-]	none (no result: INS promoter inh)
COc1cc(NC(=S)NCc2cccnc2)c(OC)cc1Cl	none
CCN(c1ccccc1)S(=O)(=O)c1ccc(NC(=S)NC(=O)c2cccs2)cc1	L major viab 85.3
CCOC(=O)c1ccc(NC(=S)N(CCCN2CCCC2)Cc2cccs2)cc1	L major viab 82 (no result: INS promoter inh)
Cc1nn(CC(=O)NCc2cccnc2)c(=O)c2ccccc12	L major viab 51
O=C(OCc1nc2ccccc2[n+]([O-])c1C(=O)c1ccccc1)c1cccs1	L major viab 86
FC(F)(F)c1cnc(N2CCCN(C(=S)Nc3ccccc3)CC2)c(Cl)c1	none (no result: L major viab, Autophagy mod, WT yeast gro inh, INS promoter inh)
Cc1ccc2nc(Cl)c(C3CC(c4cccs4)=NN3C(=O)CCCC(=O)O)cc2c1 (stereo not given)	L major viab 57
COC(=O)c1[nH]c2ccc(Br)cc2c1NC(=O)CN1CCN(C2CCCCC2)CC1	L major viab 101
O=C(COC(=O)c1cccc(S(=O)(=O)N2CCc3ccccc32)c1)Nc1ncc(Cl)cc1Cl	L major viab 60.2
Cc1onc(-c2c(F)cccc2Cl)c1C(=O)N1CCc2ccccc2C1	L major viab 100
O=C(Nc1ccncc1)c1cccs1	L major viab 59
Cc1cccc(NC2=Nc3ccccc3N3C2=Nc2c(c(C)nn2-c2ccccc2)C3c2ccc(O)c(O)c2)c1 (stereo not given)	none
CC(=O)Nc1ccc(NC(=O)C23CC4CC(C2)CC(n2cnc(Br)n2)(C4)C3)cc1	none
CCCCCCCN1N=C(C)C(C(=O)c2ccccc2)C1=O (stereo not given)	none
Cc1ccc(CNC(=O)C2CCN(S(=O)(=O)c3cccs3)CC2)o1	none (no result: Insulin prom up)
c1cnc(NC2CCCCCC2)nc1	none
COc1cccc(-c2cc(=O)c3cc(NC(=O)c4ccc(N(C)C)cc4)ccc3[nH]2)c1	none
CCC1=C2CC[C@H]3C(=O)N(CC)C(=O)[C@H]3[C@H]2[C@@]2(Cc3ccccc3)C(=NCCOC)OC(=O)N2C1=O	none (no result: L major viab, Autophagy mod, WT yeast gro inh, INS promoter inh)
COC(=O)c1c(-c2cccc(C)c2)csc1NC(=O)C1CCCO1 (stereo not given)	none (no result: INS promoter inh)
CCOc1ccc(N2C(=O)CC(N3CC(C)OC(C)C3)C2=O)cc1 (stereo not given)	none
N#C/C(=C\c1sc(N2CCOCC2)nc1-c1ccccc1)C(=O)Nc1cccc2ccccc12	Autophagy mod active
CCOC(=O)C1(CCCc2ccccc2)CCN(C(=O)c2ccoc2)CC1	none (no result: INS promoter inh)
CCOC(=O)c1[nH]c(=O)[nH]c1COC(=O)c1cc2ccccc2o1	none
CN(C)S(=O)(=O)c1ccc(C(=O)OCn2nnc3ccccc3c2=O)cc1	none (no result: Insulin prom up, INS promoter inh)
O=[N+]([O-])c1ccc(/C=N/Nc2nc(N3CCCC3)nc(N3CCCC3)n2)o1	L major viab 99 (no result: Insulin prom up, INS promoter inh)
Cc1ccc(S(=O)(=O)Nc2ccc(NC(=O)c3c(F)c(F)c(F)c(F)c3F)cc2)cc1	none

Bioassay records (PubChem BioAssay)
